Source: the supplement of paper PMC4466140

The binders below were run against CaNbp2 (assay: SPOT peptide array binding signal intensity (averaged, normalized) (arbitrary units (background-subtracted, floor 0; scale differs between SH3 domains)); higher = stronger binding of the SH3 domain to the peptide).
Method in brief: (§1)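 Binding signal is given in arbitrary units that differ between domains and is the normalized, background-subtracted spot intensity averaged across replicates. Each GST-SH3 fusion from one of four yeast species was made in E. coli BL21(DE3), purified on glutathione Sepharose and incubated at 10 μg/ml overnight at 4°C on cellulose-bound synthetic 15-mer peptides in which cysteines were replaced by serines. Detection used anti-GST antibody, an HRP anti-mouse secondary and luminol, followed by imaging and Genespotter quantification.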

Row | Binder | SPOT peptide array binding signal intensity
1 | HPRFVSPRIPSRIVK | 428

The binders below were run against CaRvs167 in the same assay as above.
Method in brief: as §1

Row | Binder | SPOT peptide array binding signal intensity
2 | HPRFVSPRIPSRIVK | 230

These binders were tested against CaRvs167-3 in the same assay as above.
Method in brief: as §1

Row | Binder | SPOT peptide array binding signal intensity
3 | HPRFVSPRIPSRIVK | 5.75

Each binder was assayed against CaSho1 in the same assay as above.
Method in brief: as §1

Row | Binder | SPOT peptide array binding signal intensity
4 | HPRFVSPRIPSRIVK | 170

The binders below were run against CaSla1-D1-D2 in the same assay as above.
Method in brief: as §1

Row | Binder | SPOT peptide array binding signal intensity
5 | HPRFVSPRIPSRIVK | 736

What follows are binders tested against CaSla1-D3 in the same assay as above.
Method in brief: as §1

Row | Binder | SPOT peptide array binding signal intensity
6 | HPRFVSPRIPSRIVK | 11.5

The binders below were run against ScAbp1 in the same assay as above.
Method in brief: as §1

Row | Binder | SPOT peptide array binding signal intensity
7 | HPRFVSPRIPSRIVK | 238

The binders below were run against ScBbc1 in the same assay as above.
Method in brief: as §1

Row | Binder | SPOT peptide array binding signal intensity
8 | HPRFVSPRIPSRIVK | 283

The binders below were run against ScBem1-D1 in the same assay as above.
Method in brief: as §1

Row | Binder | SPOT peptide array binding signal intensity
9 | HPRFVSPRIPSRIVK | 21.5

What follows are binders tested against ScBzz1-D1 in the same assay as above.
Method in brief: as §1

Row | Binder | SPOT peptide array binding signal intensity
10 | HPRFVSPRIPSRIVK | 62

The binders below were run against ScBzz1-D2 in the same assay as above.
Method in brief: as §1

Row | Binder | SPOT peptide array binding signal intensity
11 | HPRFVSPRIPSRIVK | 73.5

These binders were tested against ScCyk3 in the same assay as above.
Method in brief: as §1

Row | Binder | SPOT peptide array binding signal intensity
12 | HPRFVSPRIPSRIVK | 12

These binders were tested against ScFus1 in the same assay as above.
Method in brief: as §1

Row | Binder | SPOT peptide array binding signal intensity
13 | HPRFVSPRIPSRIVK | 147

Each binder was assayed against ScHof1 in the same assay as above.
Method in brief: as §1

Row | Binder | SPOT peptide array binding signal intensity
14 | HPRFVSPRIPSRIVK | 8.75

The binders below were run against ScHse1 in the same assay as above.
Method in brief: as §1

Row | Binder | SPOT peptide array binding signal intensity
15 | HPRFVSPRIPSRIVK | 820

These binders were tested against ScLsb1 in the same assay as above.
Method in brief: as §1

Row | Binder | SPOT peptide array binding signal intensity
16 | HPRFVSPRIPSRIVK | 531

These binders were tested against ScLsb2 in the same assay as above.
Method in brief: as §1

Row | Binder | SPOT peptide array binding signal intensity
17 | HPRFVSPRIPSRIVK | 694

What follows are binders tested against ScLsb3 in the same assay as above.
Method in brief: as §1

Row | Binder | SPOT peptide array binding signal intensity
18 | HPRFVSPRIPSRIVK | 2050

These binders were tested against ScLsb4 in the same assay as above.
Method in brief: as §1

Row | Binder | SPOT peptide array binding signal intensity
19 | HPRFVSPRIPSRIVK | 114

The binders below were run against ScMyo3 in the same assay as above.
Method in brief: as §1

Row | Binder | SPOT peptide array binding signal intensity
20 | HPRFVSPRIPSRIVK | 27

The binders below were run against ScMyo5 in the same assay as above.
Method in brief: as §1

Row | Binder | SPOT peptide array binding signal intensity
21 | HPRFVSPRIPSRIVK | 32.5

The binders below were run against ScNbp2 in the same assay as above.
Method in brief: as §1

Row | Binder | SPOT peptide array binding signal intensity
22 | HPRFVSPRIPSRIVK | 510

Each binder was assayed against ScPex13 in the same assay as above.
Method in brief: as §1

Row | Binder | SPOT peptide array binding signal intensity
23 | HPRFVSPRIPSRIVK | 86.2

The binders below were run against ScRvs167 in the same assay as above.
Method in brief: as §1

Row | Binder | SPOT peptide array binding signal intensity
24 | HPRFVSPRIPSRIVK | 820

These binders were tested against ScSho1 in the same assay as above.
Method in brief: as §1

Row | Binder | SPOT peptide array binding signal intensity
25 | HPRFVSPRIPSRIVK | 256

What follows are binders tested against ScSla1-D1-D2 in the same assay as above.
Method in brief: as §1

Row | Binder | SPOT peptide array binding signal intensity
26 | HPRFVSPRIPSRIVK | 720

These binders were tested against ScSla1-D3 in the same assay as above.
Method in brief: as §1

Row | Binder | SPOT peptide array binding signal intensity
27 | HPRFVSPRIPSRIVK | 36

The binders below were run against SpAbp1-D1 in the same assay as above.
Method in brief: as §1

Row | Binder | SPOT peptide array binding signal intensity
28 | HPRFVSPRIPSRIVK | 180

Each binder was assayed against SpBbc1 in the same assay as above.
Method in brief: as §1

Row | Binder | SPOT peptide array binding signal intensity
29 | HPRFVSPRIPSRIVK | 19

These binders were tested against SpBzz1-D1 in the same assay as above.
Method in brief: as §1

Row | Binder | SPOT peptide array binding signal intensity
30 | HPRFVSPRIPSRIVK | 350

What follows are binders tested against SpBzz1-D2 in the same assay as above.
Method in brief: as §1

Row | Binder | SPOT peptide array binding signal intensity
31 | HPRFVSPRIPSRIVK | 1

These binders were tested against SpCyk3 in the same assay as above.
Method in brief: as §1

Row | Binder | SPOT peptide array binding signal intensity
32 | HPRFVSPRIPSRIVK | 4

What follows are binders tested against SpHof1 in the same assay as above.
Method in brief: as §1

Row | Binder | SPOT peptide array binding signal intensity
33 | HPRFVSPRIPSRIVK | 145

These binders were tested against SpHof1-2 in the same assay as above.
Method in brief: as §1

Row | Binder | SPOT peptide array binding signal intensity
34 | HPRFVSPRIPSRIVK | 15.8

What follows are binders tested against SpHof1-3 in the same assay as above.
Method in brief: as §1

Row | Binder | SPOT peptide array binding signal intensity
35 | HPRFVSPRIPSRIVK | 295

The binders below were run against SpHse1 in the same assay as above.
Method in brief: as §1

Row | Binder | SPOT peptide array binding signal intensity
36 | HPRFVSPRIPSRIVK | 318

What follows are binders tested against SpLsb1 in the same assay as above.
Method in brief: as §1

Row | Binder | SPOT peptide array binding signal intensity
37 | HPRFVSPRIPSRIVK | 1380

What follows are binders tested against SpLsb4 in the same assay as above.
Method in brief: as §1

Row | Binder | SPOT peptide array binding signal intensity
38 | HPRFVSPRIPSRIVK | 2670

These binders were tested against SpMyo1 in the same assay as above.
Method in brief: as §1

Row | Binder | SPOT peptide array binding signal intensity
39 | HPRFVSPRIPSRIVK | 49

The binders below were run against SpNbp2 in the same assay as above.
Method in brief: as §1

Row | Binder | SPOT peptide array binding signal intensity
40 | HPRFVSPRIPSRIVK | 78.5

These binders were tested against SpPex13 in the same assay as above.
Method in brief: as §1

Row | Binder | SPOT peptide array binding signal intensity
41 | HPRFVSPRIPSRIVK | 32

The binders below were run against SpRvs167 in the same assay as above.
Method in brief: as §1

Row | Binder | SPOT peptide array binding signal intensity
42 | HPRFVSPRIPSRIVK | 254

These binders were tested against SpSla1-D1-D2 in the same assay as above.
Method in brief: as §1

Row | Binder | SPOT peptide array binding signal intensity
43 | HPRFVSPRIPSRIVK | 1.5

The binders below were run against SpSla1-D3 in the same assay as above.
Method in brief: as §1

Row | Binder | SPOT peptide array binding signal intensity
44 | HPRFVSPRIPSRIVK | 11
